Reference: PubChem BioAssay AID720629 (Broad Institute, 2013)
Results filed as inconclusive are left out. The source made the active and inactive calls. The rule behind the calls is not given here.

Experiment: caspase-3/7 apoptosis induction in SNB-75, late-stage follow-up, mechanism study for HRAS target identification, cell-based, caspase 3/7 luminescence, several timepoints, dry powder (AID 720629)
Conditions: max activity: measured here: caspase 3/7, timepoint 1, at 0.0003 µM, stronger effect = higher value unless noted

| SMILES | max activity | outcome |
| --- | --- | --- |
| C#CCCCC(=O)NCCOCCOCCOc1ccc(N(C(=O)CCl)C(C(=O)NCCc2ccccc2)c2cccs2)cc1Cl (centres undefined) | -28.3% | inactive |
| CCC(=O)N(c1ccc(OC)c(Cl)c1)C(C(=O)NCCc1ccccc1)c1cccs1 (centres undefined) | -24.1% [measured here: caspase 3/7, timepoint 1, at 0.0001 µM, stronger effect = higher value] | inactive |
